Peg3 promoter = inhibitors of Peg3 promoter | HeLa PEG-Prom luciferase reporter, luminescence, overnight | inhibition, % at 20 µM | 360,000 tested, 1.7% active;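 active = inhibition of at least 50% at 20 µM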
CF NFkB block = inhibitors of cystic fibrosis induced NF-kB; KKLEB NF-kB-GFP reporter, PAF-induced, GFP fluorescence overnight; inhibition, % at 5 µM; 360,000 tested, 0.86% active;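 active = at least 50% inhibition at 5 µM, scaled per plate between neutral and stimulator controls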;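 also: PAF is a Pseudomonas aeruginosa culture filtrate used as stimulus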
TWEAK-Fn14 inh = inhibitors of TWEAK-Fn14 interaction signaling; TWEAK-stimulated Fn14 reporter cells, luciferase luminescence, 8 h; inhibition, % at 10 µM; 360,000 tested, 2% active; in the data active = inhibition above about 50%
TROY signal inh = inhibitors of TROY-dependent NF-kB signaling | 360,000 tested, 0.98% active | inhibition, % at 10 µM | Q293 LMP1-TROYcd NF-kB luciferase reporter, 4 h;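 active = compounds whose plate-normalised and pattern-corrected inhibition of the luciferase reporter signal at the single screening dose is 50% or more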
KKLEB tox = CF airway cell cytotoxicity counter-screen. KKLEB CF airway cells viability, ATPlite luminescence, overnight; stronger effect = lower value; cells stimulated with P. aeruginosa culture filtrate. activity change (cytotoxicity), % at 5 µM. 360,000 tested, 0.36% active;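 active = corrected activity change at or below -50% at 5 µM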
HIF-2a inh = blocks HIF-2a reporter activity; 786-0 RCC cells HIF-2a reporter, luciferase luminescence, overnight; inhibition, % at 18.8 µM; 360,000 tested, 0.72% active;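 active = inhibition of the luminescence signal of 40% or more relative to plate controls, in a single-dose primary screen at 18.75 µM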
Mdm2 MdmX conf = Mdm2/MdmX (human) interaction inhibition, confirmed. shares compounds with HIF-2a inh. SaOS-2 split-luciferase Mdm2/MdmX complementation, luminescence. inhibition, % at 8 µM. 740 tested, 99% active;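 active = mean inhibition of the luminescence signal across two replicates at or above 26 percent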
HIF-2a inh conf = HIF-2a inhibition, single concentration confirmation; shares compounds with HIF-2a inh; 786-0 RCC cells, HIF-2a luciferase reporter luminescence, overnight; inhibition, % at 18.8 µM; 1,800 tested, 56% active;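 active = mean inhibition across four replicates of at least 40 percent at the single tested concentration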
HIF-1a cs = counter-screen for HIF-2a inhibitors: HIF-1a inhibition in MiaPaCa-2 cells; shares compounds with HIF-2a inh; MiaPaCa-2 HIF-1a luciferase reporter, desferoxamine, overnight; AID 651589; inhibition, % at 18.8 µM; 1,800 tested, 72% active;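 active = mean inhibition of the reporter signal across four replicates at the single tested dose of 50% or more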
Each line names hits and unclear results; the compound was inactive in the other large screens (follow-up assays come after a bar, where shown). In the library only some 4% were active in any assay of this set; here they are far more common.

Cc1ccc2c(C(=O)CCl)c(C)[nH]c2c1	CF NFkB block 78 | Mdm2 MdmX conf 103
COc1cc(/C=C2/SC(=Nc3ccc(O)cc3)NC2=O)cc(OC)c1O	none
CCCCCCCCCCn1ccc(=N)cc1	none | Mdm2 MdmX conf 98
Cc1ccc(S(=O)(=O)N2CCOCC2)cc1NC(=O)CN1CCN(c2ccc(O)cc2)CC1	TWEAK-Fn14 inh 78, HIF-2a inh 46 | HIF-2a inh conf 44 | HIF-1a cs 98
CC/C(=C/c1ccccc1)c1cccc2[nH]c3c(OC)cccc3c12	none
Nc1ccc(CC(N)c2csc(Nc3cc(Oc4ccccc4)ncn3)n2)cc1 (configuration not stated)	none
CCC(=O)OCCNc1cc(Sc2nc3ccccc3[nH]2)c2nonc2c1[N+](=O)[O-]	Peg3 promoter 92, CF NFkB block 82, TWEAK-Fn14 inh 54, TROY signal inh 54, KKLEB tox -95, HIF-2a inh 86 | HIF-2a inh conf 84 | HIF-1a cs 84
CC(C)Sc1nc(-c2ccccc2)cc(=O)[nH]1	none
C[C@H](O)[C@@H]1CN2CCc3c([nH]c4ccccc34)[C@@H]2C[C@@H]1N(C)C(=O)Nc1cc(Cl)cc(Cl)c1	none
C[C@@H]1C[C@@H]2OC(=O)[C@]3(C)[C@H]2[C@@H](OC3(C)O)[C@]2(C)C(=O)C=C[C@H]12 (some centres not stated)	none
C#CCN(C[C@@H]1[C@@H](OC(=O)NCc2ccccc2F)[C@@H](OC(=O)NCc2ccccc2F)Cn2c(=O)ccc(=O)n21)S(=O)(=O)c1ccc(C)cc1	Peg3 promoter 97, CF NFkB block 77, TWEAK-Fn14 inh 107, TROY signal inh 61, KKLEB tox -85, HIF-2a inh 95 | HIF-2a inh conf 97 | HIF-1a cs 106
CC1=NCC(C)c2ccccc21 (configuration not stated)	none
COCCN(C(=O)CCl)C(C(=O)NC1CCCCC1)c1ccccc1C (configuration not stated)	Peg3 promoter 60, HIF-2a inh 66 | HIF-2a inh conf inactive | HIF-1a cs 91
CCOc1ccc(/C=N/N2C(=O)C(CC(=O)Nc3ccc(F)cc3F)SC2=NC)cc1OC (configuration not stated)	HIF-2a inh 49 | HIF-2a inh conf inactive | HIF-1a cs inactive
CCNC(=O)NC(=O)C(C)Sc1ccc2c(c1)OCCO2 (configuration not stated)	none
CC(C)(C)c1cc(/C=N/O)cc(C(C)(C)C)c1O	TWEAK-Fn14 inh 54, HIF-2a inh 43 | HIF-2a inh conf inactive | HIF-1a cs inactive
CCN(CC)C(=O)CSc1nc(N)c(C#N)c(-c2cccs2)c1C#N	none
C=C1[C@@H](O)[C@H](CC(C)C)N(Cc2ccccc2Br)S1(=O)=O	Peg3 promoter 97.1, CF NFkB block 89.4, TWEAK-Fn14 inh 79.4, KKLEB tox -96.4, HIF-2a inh 72.2 | HIF-2a inh conf 42.1 | HIF-1a cs 101.4
O=S(=O)(/C(=C\c1ccc(C(F)(F)F)cc1)c1nc2ccccc2[nH]1)c1ccccc1	Peg3 promoter 104.8, CF NFkB block 86.0, TWEAK-Fn14 inh 99.8, TROY signal inh 53.6, KKLEB tox -67.6, HIF-2a inh 84.5 | HIF-2a inh conf 97.6 | HIF-1a cs 107.4
O=S(=O)(Nc1cccc(S(=O)(=O)N2CCCCCC2)c1)c1ccc(F)cc1F	none
Cn1c2c(sc1=O)CCC2	none
O=C(CCCCCn1c(=S)[nH]c2ccc(Br)cc2c1=O)NCC1CCCO1 (configuration not stated)	none
COc1ccc(C2C(=O)c3ccccc3C2=O)cc1	none
CCN(CC)C(=O)C(=O)N/N=C/c1ccc(C(=O)OC)cc1	none
C=CCSc1nc2ccccc2n1C(=O)/C=C/c1cc(OC)c(OC)c(OC)c1	Peg3 promoter 98, CF NFkB block 91, TWEAK-Fn14 inh 57, HIF-2a inh 83 | HIF-2a inh conf 88 | HIF-1a cs 106
O=c1c2ccccc2ncn1Cc1nc2ccccc2s1	none
Cc1cc(C)c(S(=O)(=O)N2CCC3(CC2)OCCN3S(=O)(=O)c2cccs2)c(C)c1	none
COc1ccc(C(=O)/C=C/C(=O)N(CC(=O)NCCC(C)C)Cc2cccs2)c(O)c1	Peg3 promoter 105, HIF-2a inh 96 | HIF-2a inh conf 91 | HIF-1a cs 56
CCc1ccc(NC(=S)N2CCN(c3cccc(OC)c3)CC2)cc1	none
COCCN(C(=O)CSc1nnc(Nc2ccc(C)cc2)s1)c1c(N)n(CC(C)C)c(=O)[nH]c1=O	none
CC(C)c1nnc(NC(=O)CCc2ccccc2)s1	none
CCSc1ccc(-c2cc(NC=O)c3ncc(-c4cccc(C(=O)NCCN(C)C)c4)n3c2)cc1	Peg3 promoter 89, HIF-2a inh 92 | HIF-2a inh conf inactive | HIF-1a cs 101
Cc1cc(Nc2c(C)cccc2C)n2nc(C)nc2n1	none
COc1ccc(OC)c2sc(N(CCCN(C)C)C(=O)CCS(=O)(=O)c3ccccc3)nc12	Peg3 promoter 108.8, CF NFkB block 85.8, TWEAK-Fn14 inh 52.9, HIF-2a inh 45.0 | HIF-2a inh conf inactive | HIF-1a cs 59.9
Clc1ccc2ccc3cccnc3c2n1	none
CC(C)Cc1nc2oc3c(Cl)ncnc3c2c2c1CCC2	Peg3 promoter 105.6, TWEAK-Fn14 inh 90.2, HIF-2a inh 66.8 | Mdm2 MdmX conf 102.7 | HIF-2a inh conf 48.8 | HIF-1a cs 107.8
CCc1ccc(/C=C/C(=O)c2c(C)cc(C)[nH]c2=O)cc1	Peg3 promoter 64, TWEAK-Fn14 inh 80, HIF-2a inh 52 | HIF-2a inh conf inactive | HIF-1a cs 54
Cc1ccc(Cn2ccsc2=NC(=O)CCl)cc1	CF NFkB block 94, KKLEB tox -92 | Mdm2 MdmX conf 103
O=C(CCN1C(=O)/C(=C/c2ccccc2)SC1=S)N[C@@H](CO)Cc1ccccc1	Peg3 promoter 80, HIF-2a inh 50 | Mdm2 MdmX conf 98
CC(C)(C)c1ccc(-c2noc(CCC(=O)NCc3ccco3)n2)cc1	HIF-2a inh 85 | HIF-2a inh conf 92 | HIF-1a cs inactive

Compound activity as filed in PubChem.
